# ALOX15B inhib: blocks human 15-lipoxygenase 2 activity; Potency, µM (highest dose often 57.1 µM), for inactives: at the top dose activity change, negative = inhibition, hits mostly inhibitors; purified 15hLO-2, xylenol orange hydroperoxide absorbance; actives 0.56% (n = 110,000); AID 881; further: potency means the concentration at half of the fitted maximal effect; nearly all actives have a fitted effect of over 60% in size
#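 Purified human 15hLO-2 (50 nM) preincubated 15 min with compound, then 45 uM arachidonic acid for 90 min at RT in 25 mM Hepes pH 7.5, 0.01% Triton X-100. Hydroperoxide detected by Fe-xylenol orange; 573/405 nm absorbance ratio.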
# 12-hLO inh: blocks human 12-lipoxygenase activity; P18054; purified 12-hLO, xylenol orange hydroperoxide absorbance; Potency, µM (doses to about 57.1 µM), for inactives: at the top dose activity change, negative = inhibition, hits mostly inhibitors; actives 0.12% (n = 150,000); AID 1452; further: potency means the concentration at half of the fitted maximal effect; nearly all actives have a fitted effect of over 55% in size
# Target sequence (P18054 whole entry, looked up): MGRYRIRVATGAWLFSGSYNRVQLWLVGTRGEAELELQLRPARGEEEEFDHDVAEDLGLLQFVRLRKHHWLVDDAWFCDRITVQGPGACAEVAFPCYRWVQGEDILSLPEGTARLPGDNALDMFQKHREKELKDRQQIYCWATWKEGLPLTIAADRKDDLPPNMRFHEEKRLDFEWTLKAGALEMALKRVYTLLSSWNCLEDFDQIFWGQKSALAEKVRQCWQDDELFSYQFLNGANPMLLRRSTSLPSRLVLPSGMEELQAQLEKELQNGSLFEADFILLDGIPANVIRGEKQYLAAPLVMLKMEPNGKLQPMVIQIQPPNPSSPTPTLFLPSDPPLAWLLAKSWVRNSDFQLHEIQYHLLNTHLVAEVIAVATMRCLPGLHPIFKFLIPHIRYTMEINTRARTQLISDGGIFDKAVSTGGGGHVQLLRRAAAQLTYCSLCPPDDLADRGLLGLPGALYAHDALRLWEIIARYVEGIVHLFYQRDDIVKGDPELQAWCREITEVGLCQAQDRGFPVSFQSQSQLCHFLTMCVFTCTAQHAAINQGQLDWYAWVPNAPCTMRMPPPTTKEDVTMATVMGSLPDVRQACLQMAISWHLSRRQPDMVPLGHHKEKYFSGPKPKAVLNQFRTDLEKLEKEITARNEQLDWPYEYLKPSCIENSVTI
#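 150 nM 12hLO, 25 mM Hepes pH 7.0 + 0.01% Triton X-100; cpd preinc 15 min RT; 40 uM arachidonic acid, 30 min RT; Fe-XO 30 min; A573/A405 ratio as read-out.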
# PNC inhibitor: inhibitors of perinucleolar compartment assembly; PC3M PTB-GFP, PNC prevalence imaging, 16 h; hits give low values; activity change (PNC), negative = inhibition, % at 10 µM; actives 3.1% (n = 140,000);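 active means readout at or below -70, meaning at least 70% loss of cells showing the perinucleolar compartment, a nuclear body marking cancer cells; inconclusive means readout between -30 and a set limit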;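 further: plate controls were DMSO wells for no effect and camptothecin positive control wells for full effect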
#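 Compounds are pinned in duplicate onto adhered PC3M cells stably expressing GFP-tagged PTB and incubated 16 h at 37 C. Cells are then fixed, nuclei stained with Hoechst, and PNC-positive cells counted.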
# IMPase Li cell: IMPase inhibition in cells with lithium potentiation. CHO-M1 cells, IP1 TR-FRET (IP-One), carbachol + lithium. actives 0.35% (n = 210,000). AID 1457. Potency, µM (doses to about 59.4 µM), for inactives: at the highest dose activity, negative = IMPase inhibition, actives largely listed as inhibitors;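 further: IP1 builds up when IMPase is blocked and the TR-FRET signal falls; potency means the concentration at half of the fitted maximal effect; plate controls were basal vehicle for no effect and high inhibitor control for full effect; nearly all actives have a fitted effect of over 50% in size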
#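 Concentration–response in CHO-M1 cells, lithium-potentiated; 30 min at 37C. IP1 detected by competitive TR-FRET after 10 min lysis at RT. Hill-fitted AC50.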
# IMPase inh: membrane-permeable compound that blocks inositol monophosphatase | P97697 | CHO-M1 cells, IP1 accumulation, HTRF TR-FRET ratio | inhibition (IP1 accumulation), % at 46.1 µM | 120,000 tested, under 10 active; active means well fitted curve in the direction sought with a large enough effect in the signal ratio, not every such curve was filed as active; inconclusive means small, poorly fitted or top-dose-only effect, or a change in a side signal; inactive means no such curve, though single readings can be large or run the other way; the % refers to the signal ratio;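 further: cells stimulated with carbachol in lithium chloride buffer; plate controls were DMSO basal wells for no effect and reference inhibitor wells for full effect; higher means more IMPase inhibition seen as more IP1 and lower FRET ratio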
#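 CHO-M1, 2000 cells/well, cultured 16–30 h; cpd up to 46 uM; carbachol (50 uM solution, stimulation buffer w/ 50 mM LiCl, pH 7.4), 30 min 37C; IP-One TR-FRET, 10 min RT; Ex 320/Em 665, 620; Hill-fit AC50.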
# HPGD block: blocks human HPGD enzyme activity | actives 4.3% (n = 150,000) | Potency, µM, for inactives: top-dose activity change, negative = inhibition, most hits filed as inhibitors | purified HPGD, NADH fluorescence kinetic, PGE2 substrate | P15428 | AID 894; active means well fitted inhibition curve with a large enough effect, not every such curve was filed as active; inconclusive means small, poorly fitted or top-dose-only effect, or another doubt; inactive means no such curve, though single readings can be large or run the other way; further: potency means the concentration at half of the fitted maximal effect
#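 20 nM HPGD preincubated 15 min at room temperature with compound in 50 mM Tris-HCl pH 8, 0.01% Tween 20. Started with 1 mM NAD+ and 30 uM prostaglandin E2; NADH fluorescence (360/450 nm) read 5 times over 30-s intervals, last minus first.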
# The depositor's hits bear a star; u = inconclusive; x = not tested or not shown; ! = not active in a repeat; [ ] = dose if it differs, or a comment. Only some compounds are listed: those with a hit (about 5.3% of all), similar ones and a draw of the others. Unless noted, the call rests on the fitted dose curve; in most records, active means well fitted curve in the direction sought with a large enough effect; inconclusive means small, poorly fitted or top-dose-only effect, or another doubt; inactive means no such curve, though single readings can be large; an effect the other way counts as inactive or inconclusive. Unless noted, on the % scale 0 is the no-effect control and ±100 the full control effect.
SMILES,ALOX15B inhib,12-hLO inh,PNC inhibitor,IMPase Li cell,IMPase inh,HPGD block
CCSc1nnc(-c2ccc(Cl)cc2Cl)o1,11%,4%,-4,-7%[38.3 µM],9,14µM*
Cc1cccc(-n2c(-c3csc(C)c3C)n[nH]c2=S)c1,x,-3%,16,0%,x,10µM*
O=S(=O)(Nc1ncnc2sc3c(c12)CCC3)c1ccc(Cl)s1,-13%,-1%,u,22%[38.3 µM],-5,-10%
Cc1ccc(C(=O)c2c[nH]c(C(=O)NCc3cccnc3)c2)cc1,3%,1%,14,28%[38.3 µM],2,25µM*
Cc1cccc(N(C)S(=O)(=O)c2ccc3c(c2)NC(=O)CC(=O)N3)c1,x,x,x,-11%,x,x
COc1ccc(C(C)(C)C)cc1NC(=O)COC(=O)c1ccc([N+](=O)[O-])o1,x,x,x,3%,x,x
CC(=O)c1ccc(C(=O)N2CCCC(CCC(=O)N(C)CCc3ccccn3)C2)s1 (configuration not stated),x,x,x,20%,x,x
Cc1ccc(S(=O)(=O)C(C#N)c2nc3ccccc3nc2N2CCCC2)cc1 (configuration not stated),u,28µM*,-11,2%[38.3 µM],u,u
O=C(NCc1ccco1)C1CCC(CNS(=O)(=O)c2cccc3cccnc23)CC1 (configuration not stated),3%,0%,-24,-1%[38.3 µM],-7,20µM*
CCc1cc2c(=O)c(-c3nc4ccccc4n3C)c(C(C)C)oc2c(CN2CCN(C)CC2)c1O,x,0%,-104*,8%,3,u
Cc1ccc(CN2CCN(/N=C/c3cccs3)CC2)cc1,x,-1%,-99*,9%,x,-8%
CCN(C(=O)CCNC(=O)Cn1cnc2ccccc2c1=O)c1cc(OC)ccc1OC,x,x,x,x,-6,x
COc1ccc(CCNC(=O)c2ccncc2)cc1OC,2%,-5%,31,8%[38.3 µM],0,-9%
COc1ccc(S(=O)(=O)/N=C2/C=CC(=O)C(C)=C2C)cc1,13µM*,-22%,-28,-11%[38.3 µM],5,u
Cc1ccc2nc(N3C(=O)C(O)=C(C(=O)c4ccco4)C3c3cccs3)sc2c1 (configuration not stated),-18%,-16%,-11,u,-17,14µM*
COc1ccc(OCC(=O)N/N=C/C=C/c2ccccc2)cc1,x,-3%,-115*,-2%,-1,-7%
CCc1nnc(NC(=O)CSc2nnc3ncccn23)s1,5%[11.4 µM],1%,-82*,30%[38.3 µM],-10[1.84 µM],-27%
Cc1cc(NCc2ccco2)n2ncnc2n1,x,2%,-119*,2%,5,2%
O=C(NCc1ccccc1)[C@@H]1C[C@H]1[C@@H](NP(=O)(c1ccccc1)c1ccccc1)c1ccccc1,6%,-3%,22,8%,x,-1%
O=C1CCC/C(=N/NC(=O)C2CCN(S(=O)(=O)c3cccs3)CC2)C1,x,-4%,u,-1%,x,-2%
O=C1CN(C(=O)CSc2nncs2)c2ccccc2N1,x,x,x,7%,x,x
CCOC(=O)CSc1[nH]c(=O)cc(C)c1C#N,-2%,1%,-18,16%[38.3 µM],-8,-1%
COc1ccc(/C=C/C(=O)c2ccc(O)cc2O)cc1OC,-6%,u,x,31%,x,14µM*
O=S(=O)(Cc1ccc(Cl)cc1)c1ncc(CO)n1Cc1ccccc1,x,x,x,4%,x,x
O=C(Nc1ccccc1)c1cc(Cl)nc2ccccc12,x,0%,-100*,8%,x,-8%
SMILES,ALOX15B inhib,12-hLO inh,PNC inhibitor,IMPase Li cell,IMPase inh,HPGD block
O=C(c1cn(-c2ccccc2)nc1-c1cccs1)N1CCN(c2ccc(F)cc2)CC1,19%,-19%,-109*,x,3,x
CN(C)c1ccc(C(=S)N2CCCCCC2)cc1,-8%,3%,u,30%[38.3 µM],4,28µM*
Cc1cccc2cc(C#N)c(SCC(=O)N3CC(=O)Nc4ccccc43)nc12,-15%,-1%,-85*,-8%[38.3 µM],9,-26%
CCCCCCCC(O)CC(CC1CCCCC1)C(=O)NN (configuration not stated),x,-1%,u,-8%,x,-12%
CCCCOc1ccc(Cc2n[nH]c(=S)n2N)cc1,x,-6%,62,4%,x,2.5µM*
COC(=O)CSc1nc2c(c(=O)n(C)c(=O)n2C)n1CCC(C)C,3%,8%,u,5%,4,14µM*
COc1ccc(C2C3=C(CC(C)(C)CC3=O)Nc3c2c(=O)[nH]c(=O)n3Cc2ccccc2)cc1OC (configuration not stated),7%,2%,-85*,-1%,4,u
Cc1cc(C(=O)N/N=C/c2cccnc2)c(C)o1,5%,10%,-18,-6%,6,-3%
CC(NCc1cc(Br)ccc1OCC(=O)NCc1ccccc1)c1ccccc1 (configuration not stated),x,x,x,26%,x,x
O=C(NCCc1ccncc1)Nc1ccc(Cl)c(Cl)c1,x,x,x,-1%,x,x
Cc1ccc(C)n1-c1ccc(-c2ccn[nH]2)cc1,x,x,x,20%,x,x
COc1ccc(OCC(=O)Nc2ccc(Cl)cc2)cc1,x,x,x,-2%,x,x
O=C(COC(=O)C(Cc1ccccc1)NC(=O)c1ccc(Cl)cc1)c1ccc(Cl)cc1 (configuration not stated),x,2%,-1,5%,x,-9%
O=C(CSc1nc(-c2ccco2)cc(C(F)(F)F)n1)Nc1ccc(C(=O)N2CCOCC2)cc1,x,-3%,-100*,7%,-6,22µM*
CC(NC(=O)/C(=C\c1cccc([N+](=O)[O-])c1)NC(=O)c1ccco1)C(=O)O (configuration not stated),-19%,-3%,93,7%[38.3 µM],-9,28µM*
Cc1onc(-c2c(F)cccc2Cl)c1C(=O)Nc1ccc(OC(C)C)cc1,x,x,x,x,5,x
CCc1cccc(CC)c1NC(=O)COC(=O)c1cccc(S(=O)(=O)N2CCc3ccccc3C2)c1,x,-5%,-90*,11%,x,-4%
CCOc1ccccc1N(CC(=O)Nc1ccc2c(c1)OCCO2)S(C)(=O)=O,3%,-6%,-125*,6%[38.3 µM],-8,-9%
O=C(c1ccc(Cl)cc1)N1CCCOC1,1%[2.29 µM],0%,33,17%[38.3 µM],-2,8.9µM*
COc1cc(C2Oc3nc(SC)nnc3-c3ccccc3N2C(C)=O)cc(Cl)c1OC (configuration not stated),x,x,x,x,1,x
CN(C)C(=O)c1cc(C(=O)c2ccc(C(F)(F)F)cc2F)c[nH]1,x,x,x,-1%,x,x
O=C1CC(c2ccccc2)NC(=O)N1 (configuration not stated),-2%,7%,-81*,18%[38.3 µM],-8,-3%
CC(C)c1ccc2c(c1)[C@H]1OCC[C@H]1[C@@H](c1cccs1)N2,x,1%,-109*,9%,x,7.9µM*

# High-throughput results as filed in PubChem.
